Source: PubChem BioAssay (NCI)
The panel holds about 83,000 compounds, 20% with a hit somewhere; the sample as a whole holds those more often.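 Values shown are percent growth following 48 h exposure of cells in 96-well plates to a single concentration of compound; below 10 was considered active.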 Active and inactive are the calls of the source.

Key:
Assay in all cases: NCI-60 one-dose screen, 48 h (100 = growth as untreated, 0 = no growth, -100 = all killed)
Conditions in all cases: 10 µM unless noted
HCT-15 colon = system: HCT-15 colon
HT29 colon = system: HT29 colon
SNB-75 CNS = system: SNB-75 CNS
SNB-19 CNS = system: SNB-19 CNS
U251 CNS = system: U251 CNS
PC-3 prostate = system: PC-3 prostate
SK-MEL-5 melanoma = system: SK-MEL-5 melanoma
UACC-62 melanoma = system: UACC-62 melanoma
LOX IMVI melanoma = system: LOX IMVI melanoma
SK-MEL-28 melanoma = system: SK-MEL-28 melanoma
SK-MEL-2 melanoma = system: SK-MEL-2 melanoma
EKVX NSCLC = system: EKVX NSCLC
SN12C renal = system: SN12C renal
UO-31 renal = system: UO-31 renal
TK-10 renal = system: TK-10 renal
ACHN renal = system: ACHN renal
CAKI-1 renal = system: CAKI-1 renal
A498 renal = system: A498 renal
CCRF-CEM leukemia = system: CCRF-CEM leukemia
MOLT-4 leukemia = system: MOLT-4 leukemia

Measured: growth

O=C(Nc1cccnc1)c1ccc2ccc3ccc(C(=O)Nc4cccnc4)nc3c2n1
active: HT29 colon 7.42% | A498 renal -39.1%
inactive: HCT-15 colon 19.9% | SNB-75 CNS 40.6% | SNB-19 CNS 13.2% | U251 CNS 12.2% | PC-3 prostate 33.2% | SK-MEL-5 melanoma 26.3% | UACC-62 melanoma 29% | LOX IMVI melanoma 14% | SK-MEL-28 melanoma 17.7% | SK-MEL-2 melanoma 25.8% | EKVX NSCLC 54.4% | SN12C renal 32.4% | UO-31 renal 36.3% | TK-10 renal 37.1% | ACHN renal 23.3% | CAKI-1 renal 10.7% | CCRF-CEM leukemia 28.5% | MOLT-4 leukemia 32.1%

CCCCCCCCCCCCNC(=S)N/N=C/c1ccccc1O
inactive: HCT-15 colon 56.9% | HT29 colon 36.6% | SNB-75 CNS 81.1% | SNB-19 CNS 80.2% | U251 CNS 78.4% | PC-3 prostate 69.5% | SK-MEL-5 melanoma 88.8% | UACC-62 melanoma 77.7% | LOX IMVI melanoma 60.5% | SK-MEL-28 melanoma 93.3% | SK-MEL-2 melanoma 80.8% | EKVX NSCLC 89.1% | SN12C renal 69.4% | UO-31 renal 37.6% | TK-10 renal 128% | ACHN renal 77.1% | CAKI-1 renal 65.4% | A498 renal 94.3% | CCRF-CEM leukemia 46.1% | MOLT-4 leukemia 52.4%

Clc1ccc(N2CCN(CCCN3CCN(c4cccc(Cl)c4)CC3)CC2)cc1
active: SK-MEL-5 melanoma 1.8%
inactive: HCT-15 colon 40.2% | HT29 colon 34.7% | SNB-75 CNS 52.3% | SNB-19 CNS 63.3% | U251 CNS 55.2% | PC-3 prostate 45.3% | UACC-62 melanoma 58.9% | LOX IMVI melanoma 48.4% | SK-MEL-28 melanoma 84.6% | SK-MEL-2 melanoma 96.7% | EKVX NSCLC 41.9% | SN12C renal 64.2% | UO-31 renal 36.6% | TK-10 renal 41.4% | ACHN renal 71.6% | CAKI-1 renal 42.7% | A498 renal 60.4% | CCRF-CEM leukemia 58.9% | MOLT-4 leukemia 43.7%

COc1cc(NCc2ccccc2O)c2ncccc2c1
active: CAKI-1 renal 8.76%
inactive: HCT-15 colon 77.8% | HT29 colon 102% | SNB-75 CNS 64.5% | SNB-19 CNS 92.8% | U251 CNS 98.9% | PC-3 prostate 83.6% | SK-MEL-5 melanoma 101% | UACC-62 melanoma 95% | LOX IMVI melanoma 83.9% | SK-MEL-28 melanoma 111% | SK-MEL-2 melanoma 142% | EKVX NSCLC 82% | SN12C renal 106% | UO-31 renal 75.8% | TK-10 renal 150% | ACHN renal 97.2% | A498 renal 72% | CCRF-CEM leukemia 91.5% | MOLT-4 leukemia 88.3%

CCn1cc(-c2[nH]c(=S)ncc2-c2ccc(Cl)cc2)c(-c2ccc(Br)cc2)n1
inactive: HCT-15 colon 85.5% | HT29 colon 92.1% | SNB-75 CNS 99.1% | SNB-19 CNS 75.6% | U251 CNS 74.3% | PC-3 prostate 64.3% | SK-MEL-5 melanoma 86.4% | UACC-62 melanoma 76.7% | LOX IMVI melanoma 86.8% | SK-MEL-28 melanoma 73.7% | SK-MEL-2 melanoma 72% | EKVX NSCLC 85.7% | SN12C renal 85.1% | UO-31 renal 89.4% | TK-10 renal 109% | ACHN renal 91.1% | CAKI-1 renal 98.5% | A498 renal 106% | CCRF-CEM leukemia 97.8% | MOLT-4 leukemia 97.2%

CSc1nc2sc3cc(Cl)c(Cl)cc3n2c(=N)c1C#N
inactive: HCT-15 colon 104% | HT29 colon 94.6% | SNB-75 CNS 69.2% | SNB-19 CNS 100% | U251 CNS 105% | PC-3 prostate 97.6% | SK-MEL-5 melanoma 86.4% | UACC-62 melanoma 82.2% | LOX IMVI melanoma 94.5% | SK-MEL-28 melanoma 108% | SK-MEL-2 melanoma 102% | EKVX NSCLC 80.1% | SN12C renal 98.4% | UO-31 renal 69.3% | TK-10 renal 121% | ACHN renal 117% | CAKI-1 renal 87.9% | A498 renal 116% | CCRF-CEM leukemia 107% | MOLT-4 leukemia 95.5%

CCN(CC)c1ccc2cc(C(Nc3ccc(Br)c(C(F)(F)F)c3)c3nnnn3C(C)(C)C)c(=O)oc2c1 (stereo not given)
inactive: HCT-15 colon 94.8% | HT29 colon 85.9% | SNB-75 CNS 67.7% | SNB-19 CNS 86.1% | U251 CNS 86.6% | PC-3 prostate 79.7% | SK-MEL-5 melanoma 84.7% | UACC-62 melanoma 88.8% | LOX IMVI melanoma 98% | SK-MEL-28 melanoma 104% | SK-MEL-2 melanoma 89.9% | EKVX NSCLC 87.7% | SN12C renal 90.4% | UO-31 renal 74% | TK-10 renal 83.9% | ACHN renal 99.1% | CAKI-1 renal 85% | A498 renal 67.6% | CCRF-CEM leukemia 92.1% | MOLT-4 leukemia 69.6%

O=c1[nH]cnc2c1ccn2C1OC(CO)C(O)C1O (stereo not given)
inactive: HCT-15 colon 45.5% | HT29 colon 65.9% | SNB-75 CNS 74.6% | SNB-19 CNS 78.3% | U251 CNS 81.2% | PC-3 prostate 36.3% | SK-MEL-5 melanoma 83.1% | UACC-62 melanoma 73.3% | LOX IMVI melanoma 27.8% | SK-MEL-28 melanoma 91.2% | SK-MEL-2 melanoma 21.2% | EKVX NSCLC 79% | SN12C renal 63.1% | UO-31 renal 37.9% | TK-10 renal 52.7% | ACHN renal 27.8% | CAKI-1 renal 37.2% | A498 renal 57.5% | CCRF-CEM leukemia 64.1% | MOLT-4 leukemia 53.6%

Cc1cc(-c2ccc(N=Nc3c(S(=O)(=O)O)cc4cc(S(=O)(=O)O)cc(N)c4c3O)c(C)c2)ccc1N=Nc1cc(S(=O)(=O)O)c2ccccc2c1O
inactive: HCT-15 colon 104% | HT29 colon 100% | SNB-75 CNS 98.5% | SNB-19 CNS 94.4% | U251 CNS 99.5% | PC-3 prostate 96.9% | SK-MEL-5 melanoma 100% | UACC-62 melanoma 93.6% | LOX IMVI melanoma 106% | SK-MEL-28 melanoma 107% | SK-MEL-2 melanoma 111% | EKVX NSCLC 81.1% | SN12C renal 98.1% | UO-31 renal 73.1% | TK-10 renal 102% | ACHN renal 95.4% | CAKI-1 renal 78.9% | A498 renal 96.4% | CCRF-CEM leukemia 106% | MOLT-4 leukemia 102%

CCOc1ccccc1/C=N\Nc1ccc(S(=O)(=O)c2ccc(N/N=C/c3ccccc3OCC)cc2)cc1
inactive: HCT-15 colon 82.9% | HT29 colon 108% | SNB-75 CNS 80.8% | SNB-19 CNS 93.5% | U251 CNS 94.8% | PC-3 prostate 87% | SK-MEL-5 melanoma 100% | UACC-62 melanoma 85% | LOX IMVI melanoma 92.5% | SK-MEL-28 melanoma 100% | SK-MEL-2 melanoma 103% | EKVX NSCLC 90.7% | SN12C renal 93.5% | UO-31 renal 66.5% | TK-10 renal 126% | ACHN renal 88.7% | CAKI-1 renal 67.2% | A498 renal 113% | CCRF-CEM leukemia 94.7% | MOLT-4 leukemia 80.8%

COc1cc(C(=O)/C=C/c2c(-c3ccc(F)cc3)nc3sccn23)cc(OC)c1OC
active: HT29 colon 5.08% | U251 CNS 5.59% | SK-MEL-5 melanoma -50.5% | CCRF-CEM leukemia -41.9%
inactive: HCT-15 colon 27.8% | SNB-75 CNS 32.3% | SNB-19 CNS 10% | PC-3 prostate 19.9% | UACC-62 melanoma 23.3% | LOX IMVI melanoma 15.6% | SK-MEL-28 melanoma 52.2% | SK-MEL-2 melanoma 10.1% | EKVX NSCLC 49.9% | SN12C renal 64.6% | UO-31 renal 22.1% | TK-10 renal 36.5% | ACHN renal 28.3% | CAKI-1 renal 15.1% | A498 renal 48.8% | MOLT-4 leukemia 39.2%

Cc1ccc(S(=O)(=O)Oc2ccc(Br)cc2Br)cc1
inactive: HCT-15 colon 48.5% | HT29 colon 34.5% | SNB-75 CNS 64.8% | SNB-19 CNS 75.7% | U251 CNS 48.5% | PC-3 prostate 79.4% | SK-MEL-5 melanoma 77.9% | UACC-62 melanoma 63.8% | LOX IMVI melanoma 52.3% | SK-MEL-28 melanoma 92.8% | SK-MEL-2 melanoma 75.4% | EKVX NSCLC 83.3% | SN12C renal 95.2% | UO-31 renal 88.9% | TK-10 renal 94.9% | ACHN renal 95.6% | CAKI-1 renal 65% | A498 renal 74.3% | CCRF-CEM leukemia 47.7% | MOLT-4 leukemia 47.5%

CC(C)CCSC1=CC(=O)c2ccccc2C1=O
active: SNB-75 CNS 7.99% | UO-31 renal -63.5% | CCRF-CEM leukemia 0.242%
inactive: HCT-15 colon 72% | HT29 colon 97% | SNB-19 CNS 92.3% | U251 CNS 86.3% | PC-3 prostate 37.8% | SK-MEL-5 melanoma 67.8% | UACC-62 melanoma 74% | LOX IMVI melanoma 38% | SK-MEL-28 melanoma 27.2% | SK-MEL-2 melanoma 83.1% | EKVX NSCLC 81% | SN12C renal 90.2% | TK-10 renal 103% | ACHN renal 11.2% | CAKI-1 renal 21.1% | A498 renal 98.4% | MOLT-4 leukemia 16%

N#C/C(=C(/O)CCCO)c1nc2ccccc2c(=O)[nH]1
inactive: HCT-15 colon 103% | HT29 colon 108% | SNB-75 CNS 80.6% | SNB-19 CNS 105% | U251 CNS 103% | PC-3 prostate 92.9% | SK-MEL-5 melanoma 107% | UACC-62 melanoma 96% | LOX IMVI melanoma 98% | SK-MEL-28 melanoma 110% | SK-MEL-2 melanoma 87.7% | EKVX NSCLC 108% | SN12C renal 100% | UO-31 renal 106% | TK-10 renal 110% | ACHN renal 106% | CAKI-1 renal 149% | A498 renal 124% | CCRF-CEM leukemia 97.8% | MOLT-4 leukemia 105%
